Only some compounds are listed: those with a hit (about 2.4% of all), similar ones and a draw of the others.
WRN helicase inh – WRN helicase (human) inhibition | Q14191 | WRN helicase unwinding, fluorescent forked duplex, kinetic | Potency, µM (series often up to 114 µM), without a hit: top-dose activity change, negative = inhibition, hits mostly inhibitors | 360,000 compounds, 0.46% hits; note: potency is the fitted concentration of half-maximal effect; % is set by controls: 0 for no effect and ±100 for the full control effect; nearly all actives have a fitted effect of over 55% in size
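Fluorescence dequenching readout, ex 525 nm/em 598 nm, kinetic mode: forked duplex DNA (100 nM final) with adjacent fluorophore and quencher unwound by WRN (20 nM final) with 2 mM ATP. Compound preincubation 15 min, room temperature.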
Pol kappa inh-1 – inhibitors of human DNA polymerase kappa | Q9UBT6 | purified Pol kappa, fluorescent DNA synthesis assay, 10 min | Potency, µM (series often up to 107 µM), without a hit: top-dose activity, negative = inhibition, usual class: inhibitors | 400,000 compounds, 0.53% hits | AID 588579; note: potency is the fitted concentration of half-maximal effect; % is set by controls: 0 for no effect and ±100 for the full control effect
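Enzyme at 10 nM met test compounds for 15 min at room temperature. Substrate addition (50 nM final) began the reaction, which was monitored by fluorescence at 0 and 10 min.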
FEN1 inh-1 – inhibitors of human flap endonuclease 1; Recombinant FEN1 flap cleavage, fluorescence, 15 min; P39748; 390,000 compounds, 0.35% hits; Potency, µM (highest dose often 114 µM), for inactives: top-dose activity change, negative = inhibition, actives largely listed as inhibitors; note: potency is the fitted concentration of half-maximal effect; % is set by controls: 0 for no effect and ±100 for the full control effect; nearly all actives have a fitted effect of over 65% in size
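Quantitative HTS format: each compound was titrated, incubated with 10 nM nuclease for 15 min at room temperature, then challenged with flap substrate at 50 nM final. Signal change over 15 min gave concentration–effect curves.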
Pol eta inh-1 – DNA polymerase eta (human) inhibition; Q9Y253; recombinant Pol eta, fluorescent DNA replication assay; Potency, µM (series often up to 114 µM), for inactives: top-dose activity change, negative = inhibition, usual class: inhibitors; 390,000 compounds, 1.2% hits; AID 588591; note: potency is the fitted concentration of half-maximal effect; % is set by controls: 0 for no effect and ±100 for the full control effect
Target sequence (Q9Y253 whole entry, looked up): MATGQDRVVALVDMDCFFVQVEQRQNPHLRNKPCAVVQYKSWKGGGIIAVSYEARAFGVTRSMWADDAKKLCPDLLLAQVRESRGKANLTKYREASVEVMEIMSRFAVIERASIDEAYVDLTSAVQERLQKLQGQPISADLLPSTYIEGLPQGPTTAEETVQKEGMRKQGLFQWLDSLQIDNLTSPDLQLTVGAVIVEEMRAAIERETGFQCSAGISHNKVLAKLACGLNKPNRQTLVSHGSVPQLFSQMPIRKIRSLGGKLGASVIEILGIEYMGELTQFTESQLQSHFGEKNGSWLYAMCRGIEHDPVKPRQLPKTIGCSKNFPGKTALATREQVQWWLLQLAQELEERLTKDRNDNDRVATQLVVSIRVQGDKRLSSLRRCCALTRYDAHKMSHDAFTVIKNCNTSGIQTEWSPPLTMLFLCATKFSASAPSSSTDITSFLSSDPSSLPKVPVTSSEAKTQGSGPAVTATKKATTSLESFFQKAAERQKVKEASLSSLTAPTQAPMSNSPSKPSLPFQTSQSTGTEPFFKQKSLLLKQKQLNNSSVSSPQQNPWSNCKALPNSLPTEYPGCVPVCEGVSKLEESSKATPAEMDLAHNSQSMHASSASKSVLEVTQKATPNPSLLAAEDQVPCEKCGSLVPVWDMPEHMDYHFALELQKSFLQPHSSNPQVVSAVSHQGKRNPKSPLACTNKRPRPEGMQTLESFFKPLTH
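Pol eta (10 nM) was preincubated with compounds for 15 min at room temperature, after which fluorescent replication substrate (50 nM final) was added to start the reaction. Fluorescence was read kinetically at 0 and 10 min.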
Pol iota inh – blocks human DNA polymerase iota activity; Pol iota fluorescent replication assay, 10 min; Potency, µM (highest dose often 115 µM), for inactives: top-dose activity, negative = inhibition, usual class: inhibitors; 390,000 compounds, 1% hits; Q9UNA4; note: potency is the fitted concentration of half-maximal effect
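Fluorescent replication assay read twice, at 0 min and 10 min after adding 50 nM (final) substrate. Enzyme (10 nM) and compounds were first incubated 15 min at room temperature; enzyme-free buffer wells were negative controls.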
Pol beta inh – blocks human DNA polymerase beta activity | Pol beta primer extension/strand displacement, fluorescence kinetic | AID 485314 | 340,000 compounds, 1.3% hits | Potency, µM (titrated, usually from 114 µM), for inactives: at the top dose activity change, negative = inhibition, usual class: inhibitors | P06746; note: potency is the fitted concentration of half-maximal effect; % is set by controls: 0 for no effect and ±100 for the full control effect
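Human Pol beta at 10 nM; strand-displacement substrate 50 nM final. Compound exposure 15 min at room temperature before start, reaction 10 min at room temperature.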
GALK confirm – confirmation of human galactokinase (GALK) inhibitors; AID 2015; Potency, µM (top dose mostly 115 µM), without a hit: at the top dose activity, negative = inhibition, hits mostly inhibitors; 150 compounds, 70% hits; purified GALK, Kinase-Glo ATP depletion luminescence; shares compounds with Pol eta inh-1
GALK redox cs – generates H2O2 by redox cycling, flagging GALK artifacts; shares compounds with Pol eta inh-1; Phenol red-HRP H2O2 redox cycling, absorbance 600 nm; Potency, µM (doses to about 115 µM), for the others: at the highest dose activity change, negative = H2O2 signal, most hits filed as inhibitors; 150 compounds, 40% hits
HEK293 tox – HEK-293 cytotoxicity, GALK inhibitor secondary; shares compounds with Pol eta inh-1; HEK-293 viability, ATP luminescence (CellTiter-Glo), 24/48 h; Potency, µM (highest dose often 46.1 µM), inactives show at the top dose activity change, negative = cytotoxicity, usual class: inhibitors; 170 compounds, 10% hits; AID 2547; note: potency is the fitted concentration of half-maximal effect; % is set by controls: 0 for no effect and ±100 for the full control effect
Pol kappa inh-2 – confirmation of human DNA polymerase kappa inhibitors; shares compounds with Pol eta inh-1; purified Pol-kappa, fluorescent strand-displacement substrate; Potency, µM, usual class: inhibitors; 920 compounds, 76% hits; note: potency is the fitted concentration of half-maximal effect
Pol eta inh-2 – Pol eta (human) inhibition, cherry-pick confirmation; shares compounds with Pol eta inh-1; Pol eta primer extension, TAMRA/BHQ fluorescence, 10 min; Potency, µM, usual class: inhibitors; 2,600 compounds, 64% hits; note: potency is the fitted concentration of half-maximal effect
FEN1 inh-2 – FEN1 inhibition, cherry-pick retest. shares compounds with FEN1 inh-1. FEN1 flap cleavage, TAMRA/BHQ2 fluorogenic DNA substrate. Potency, µM, actives largely listed as inhibitors. 880 compounds, 79% hits. AID 720498; note: potency is the fitted concentration of half-maximal effect; nearly all actives have a fitted effect of over 60% in size
An asterisk follows results filed as active; u = inconclusive; x = no result given; [ ] = dose if it differs, or a comment. Calls come from the whole dose curve; as a rule, active = well fitted curve in the direction sought with a large enough effect; inconclusive = small, poorly fitted or top-dose-only effect, or another doubt; inactive = no such curve, though single readings can be large; an effect the other way counts as inactive or inconclusive.

SMILES	WRN helicase inh	Pol kappa inh-1	FEN1 inh-1	Pol eta inh-1	Pol iota inh	Pol beta inh	Pol eta inh-2	others
CCn1c2ccccc2c2cc(NC(=O)COC(=O)c3ccccc3F)ccc21	-8.7%[57.1 µM]	-11.7%	-4.0%	-15.2%	22.9%	24.1%	x
O=C(O)CN1C(=O)/C(=C/c2ccc(SCc3ccccc3)o2)SC1=S	u	79.4µM*	-18.8%	17.8µM*	u	3.55µM*	75.7*
CC1C(=O)Nc2ccc(S(=O)(=O)NCc3ccc(N(C)C)cc3)cc2NC1=O (stereo not drawn)	x	1.9%	2.3%	u	8.8%	-6.6%	u
Cc1c(C(=O)O)c(O)cc2c1C(=O)c1c(O)c([C@@H]3O[C@H](CO)[C@@H](O)[C@H](O)[C@H]3O)c(O)c(O)c1C2=O	31.6µM*	50.1µM*	u	u	u	x	u	Pol kappa inh-2=42.3*;FEN1 inh-2=84.9*
Cc1ccc(S(=O)(=O)/N=C2/NC(=O)/C(=C/c3cc([N+](=O)[O-])ccc3O)S2)cc1	u	u	u	28.2µM*	28.2µM*	-3.9%	x	Pol kappa inh-2=u
COCCCNc1nc2cc(OC)c(OC)cc2c2nc(-c3ccccc3)nn12	-3.6%[57.1 µM]	7.3%	0.0%	-14.3%	28.0%	18.9%	x
N#Cc1c(NC(=O)c2ccc(Cn3cc(Br)cn3)o2)sc2c1CCCCC2	-19.1%	-2.7%	-12.0%	u	u	-25.3%	x
NCCCC[C@@H]1NC(=O)[C@H](CCC(=O)O)NC(=O)c2cc([N+](=O)[O-])cc(I)c2OCC[C@@H](C(N)=O)NC1=O	-24.1%[57.1 µM]	25.1µM*	-6.4%	14.1µM*	u	1.0%	30.1*
N#Cc1ccsc1NC(=O)COC(=O)CCS(=O)(=O)c1ccccc1	-13.4%[11.6 µM]	u	-2.3%	31.6µM*	u	x	u
COCc1c(C(=O)OCC(=O)c2ccc[nH]2)oc2ccccc12	9.2%	0.4%	-12.1%	-18.9%	28.1%	x	x
CC(C)C(NC(=O)/C(=C\c1ccco1)NC(=O)c1ccco1)C(=O)O (stereo not drawn)	-3.9%	u	-7.8%	20µM*	-2.1%	22.4µM*	x	Pol kappa inh-2=u
CCOc1cc(/C=C2\SC(=O)N(CC(=O)Nc3ccccc3F)C2=O)cc([N+](=O)[O-])c1O	-7.4%[57.1 µM]	-19.6%	50.1µM*	u	11.2µM*	-6.3%	x	Pol kappa inh-2=u
O=C(Nc1ccccc1Sc1ccccc1)c1cnn2c1NC(=C1CC1)C=C2C(F)(F)F	x	-7.9%	u	x	-17.1%	x	x
CS(=O)(=O)C1=NSC2=NC(=O)/C(=C\c3ccc(OS(=O)(=O)c4ccccc4)cc3)C(=N)N21	-16.6%[11.6 µM]	2.7%	-5.8%	50.1µM*	-45.4%	u	x	GALK confirm=33.5µM*;GALK redox cs=-19.8%;HEK293 tox=2.0%
CC(=O)c1ccc([N+](C)(C)C)cc1	x	-20.7%	1.4%	x	17.8%	x	x
CN(C(=O)/C=C/c1ccco1)c1ccccc1C(=O)O	-9.2%	u	2.9%	44.7µM*	u	17.8µM*	u
CS(=O)(=O)c1cccc(-c2nnc(NC(=O)c3ccc4c(c3)OCCO4)o2)c1	x	-7.1%[60.1 µM]	17.5%	7.2%	-23.5%	-7.1%	x
O=C(Nc1ccc(S(=O)(=O)N2CCCCC2)cc1)c1ccc(=O)[nH]c1	5.5%	-8.4%	-14.6%	4.9%	u	x	x
O=[N+]([O-])c1ccc2c(c1)C=C/C2=C/c1ccccc1	x	-8.2%	-21.5%	x	u	x	x
Cc1ccc(NC(=O)C(C)OC(=O)c2ccc(NS(=O)(=O)c3ccc(F)c(F)c3)cc2)cc1 (stereo not drawn)	-4.8%	-22.2%	-6.7%	-8.7%	4.0%	14.1%	x
N#C/C(=C\c1coc2ccc(O)cc2c1=O)C(=O)Nc1nc2ccccc2s1	56.2µM*	2.82µM*	u	3.55µM*	u	u	x	GALK confirm=33.5µM*;GALK redox cs=-1.3%;HEK293 tox=u
COc1ccc(C=NNc2ccc([N+](=O)[O-])cc2S(=O)(=O)Nc2ccccc2C(=O)O)cc1OC	u	-37.0%	u	35.5µM*	35.8%	x	u
COC(=O)C1C2C=CC3(CN(c4cccc(C)c4)C(=O)C13)O2 (stereo not drawn)	u	-25.0%	1.9%	35.5µM*	u	-27.7%	u
CCC(C)NC(=O)Cn1c(=O)n(Cc2ccc(C(=O)NCc3ccccc3OC)cc2)c(=O)c2ccccc21 (stereo not drawn)	x	-2.3%	-2.7%	-4.7%	-11.6%	u	x
CCOCCCNC(=O)c1c[nH]c2ccc(S(=O)(=O)Nc3cccc(Cl)c3C)cc2c1=O	x	u	-16.0%	31.6µM*	u	28.2µM*	84.9*	Pol kappa inh-2=21.2*
SMILES	WRN helicase inh	Pol kappa inh-1	FEN1 inh-1	Pol eta inh-1	Pol iota inh	Pol beta inh	Pol eta inh-2	others
Nc1nnc(CC(=O)N/N=C/c2cc([N+](=O)[O-])cc(Br)c2O)s1	56.2µM*	50.1µM*	-31.5%	u	u	u	u	Pol kappa inh-2=47.4*
COC(=O)CCC(=O)OC1(C)C(=O)C2=CN(Cc3ccc4c(c3)OCO4)C(c3ccc(OC)cc3)=CC2=C(Br)C1=O (stereo not drawn)	-2.5%	-21.7%	0.5%	-10.7%	u	x	x
CCOc1ccc(CNC(=O)C2CCCN(c3nc4c(C)cc(C)cc4s3)C2)cc1 (stereo not drawn)	x	8.6%	-1.3%	-23.9%	45.0%	32.3%	x
CC(=O)c1ccc(OC(=O)C2CSC3(C)CCC(=O)N23)cc1 (stereo not drawn)	-22.0%	-35.1%	41.1%	8.91µM*	17.8µM*	x	u
O=c1[nH]c(/C=C/c2ccc([N+](=O)[O-])cc2)c([N+](=O)[O-])c(=O)[nH]1	-24.5%	-4.3%	-17.6%	44.7µM*	u	-3.0%	u	GALK confirm=37.5µM*;GALK redox cs=-2.5%;HEK293 tox=6.2%
COc1cc(Cl)c(C)cc1NC(=O)CSc1sc2c(O)cc(=O)[nH]c2c1C#N	-16.4%[11.6 µM]	-33.8%	u	28.2µM*	u	u	60.1*	Pol kappa inh-2=18.9*
COc1ccc(CNS(=O)(=O)c2ccc3c(c2)NC(=O)C(C)C(=O)N3)cc1 (stereo not drawn)	x	-9.3%	-2.9%	-8.9%	6.2%	1.3%	x

Compound activity from PubChem.
